# Screening results from PubChem BioAssay.
# In the library only some 4.7% were active in any assay of this set; here they are far more common.
# D1 agonist: human D1 receptor agonism; HEK293 T-REx D1 cells, calcium flux, agonist mode; P21728; AID 504660; actives 1% (n = 360,000); activation, % at 2 µM; note: 0% is about no effect
# Target sequence (P21728 whole entry, looked up): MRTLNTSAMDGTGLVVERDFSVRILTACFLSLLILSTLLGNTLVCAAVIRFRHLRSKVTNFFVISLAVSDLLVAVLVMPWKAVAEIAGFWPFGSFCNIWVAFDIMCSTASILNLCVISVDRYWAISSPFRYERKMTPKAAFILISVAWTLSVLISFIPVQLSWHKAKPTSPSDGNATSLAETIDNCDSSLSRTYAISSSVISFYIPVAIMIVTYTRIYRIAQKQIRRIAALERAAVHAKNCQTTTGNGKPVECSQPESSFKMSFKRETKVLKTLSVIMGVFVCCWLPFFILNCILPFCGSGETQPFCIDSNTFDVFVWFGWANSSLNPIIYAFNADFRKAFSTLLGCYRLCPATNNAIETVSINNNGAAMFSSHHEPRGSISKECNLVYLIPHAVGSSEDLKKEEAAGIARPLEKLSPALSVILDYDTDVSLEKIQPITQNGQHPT
#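 Agonism was scored from calcium flux recorded over 180 s (1 read/s) after pintool compound addition, following a 10-cycle baseline. Cells were inducible force-coupled HEK293 TREx D1, plated overnight at 30 C and loaded with no-wash calcium dye.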
# D1 PAM: human D1 dopamine receptor positive modulation | P21728 | HEK293 TREx D1 cells, calcium flux, dopamine EC20 potentiation | potentiation, % at 10 µM | actives 0.036% (n = 360,000); in the data active = potentiation above about 30%; note: 0% is about no effect
# D1 antag: blocks dopamine activation of the human D1 receptor; P21728; HEK293 TREx D1 cells, calcium flux, dopamine EC80; hits give low values; activity change, negative = inhibition, % at 10 µM; actives 3.2% (n = 360,000); AID 504652; in the data active = activity change below about -30%; note: % is set by controls: 0 for no effect and ±100 for the full control effect
#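 Compound effects on dopamine-evoked calcium signalling were measured in tetracycline-induced HEK293 Trex D1 cells. Dopamine at EC80 followed a 180 s compound pre-read, and fluorescence was tracked kinetically for 180 s more.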
# TRHR ag: TRH receptor (human) agonism | TRHR cells, calcium flux fluo-8, FDSS agonist mode | activation, % at 2 µM | actives 0.18% (n = 360,000) | AID 493084; note: 0% is about no effect
#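 Fluo-8-loaded TRHR cells; 10 s baseline, compound added, kinetic Ca2+ fluorescence read 1/s, agonist mode.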
# TRHR PAM: allosterically enhances the human TRH receptor. actives 0.66% (n = 360,000). enhancement, % at 2 µM. TRHR cells, fluo-8 calcium fluorescence, EC20 TRH enhancement. AID 493056. P34981; in the data active = enhancement above about 30%; note: 0% is about no effect
#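 Enhancer read-out: after compound pinning and an initial kinetic agonist-mode read, an EC20 of TRH (10 nM final) was injected and fluo-8 calcium signal (Ex 480/Em 530) followed at 1 s/cycle for 100 cycles in TRHR-expressing cells.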
# Numbers without * were called inactive; . = no result given; ! = repeats disagree. Cut-off read from the data, not from the text of the source, unless noted: active = activation above about 30%; inactive = the rest.
SMILES,D1 agonist,D1 PAM,D1 antag,TRHR ag,TRHR PAM
O=C(Nc1ccc2c(c1)N(C1CCCC1)C(=O)c1ccccc1S2)c1ccccc1F,7.0,-0.8,9.1,0.7,-2.8
COc1ccc2cc(-c3[nH]ncc3CN3CCCN(c4ccccc4)CC3)ccc2c1,0.8,6.5,32.0,0.2,30.6*
COc1cc(Cl)c(NC(=O)CN(C)S(=O)(=O)c2ccc3[nH]c4c(c3c2)CCCC4)c(OC)c1,-1.2,-5.3,-19.5,-0.3,9.1
Cc1cccc(NC(=O)Cn2c(=O)oc3cc(S(=O)(=O)NC4CCCC4)ccc32)c1,7.4,-6.2,-1.2,0.3,4.2
CC(=O)NCCc1nc2cc(NC(=O)COc3cccc(C)c3)ccc2n1C,14.4,.,4.1,-2.0,12.0
COCCC1CCCCN1C(=O)c1cc(COc2ccc(-n3cncn3)cc2)on1 (stereo not given),17.5,-8.9,-63.7*,0.3,-4.3
Cc1ccc(C(=O)c2cn(Cc3ccccc3C)c3nc(C)ccc3c2=O)cc1,7.0,0.5,8.0,-0.1,0.8
CN(C(=O)c1cc2n(n1)C(C(F)(F)F)CC(c1ccco1)N2)c1ccccc1 (stereo not given),-0.4,-5.0,-50.5*,0.8,-3.1
Cc1ccc2c(c1)N(C(=O)CCC(=O)NCCCN1CCN(C)CC1)CCO2,0.6,-8.7,-2.0,0.7,4.7
O=c1oc2ccccc2c2c1C1O[C@](c3ccsc3)(Cc3ccccc31)O2,0.8,-0.2,-2.1,-0.7,-3.1
COc1ccc(CC(=O)Nc2ccc(S(=O)(=O)N(C)C3CCN(C)CC3)cc2)cc1,20.9,-2.2,9.3,2.3,-3.2
COc1ccc(NC(=O)c2ncn(-c3ccccc3)n2)cc1Cl,4.2,5.5,-8.7,-0.6,16.7
COc1ccc(NC(=O)Cn2c(=O)n(-c3ccc(C)cc3)c(=O)c3c2c2cc(C)ccc2n3C)cc1,2.9,-2.0,7.7,-0.4,9.4
COc1ccc(Cl)cc1NC(=O)C1CCN(c2ncnc3c2nc2n3CCCCC2)CC1,-0.8,0.9,-9.5,-0.8,-8.0
CC(=O)Cc1nsc(NC(=O)c2ccccc2)n1,2.2,-4.0,-7.7,1.1,3.9
O=C(COC(=O)Cc1ccc(F)cc1)NCc1ccco1,1.0,-1.0,-1.4,-0.1,-3.6
CCOc1ccc(CCNC(=O)CCc2c(C)nc3cc(-c4ccccc4OC)nn3c2C)cc1,3.3,-2.1,-4.3,0.3,6.5
O=C(CSC(=S)N1CCSCC1)c1ccc(Cl)cc1,9.2,0.9,-45.6*,1.5,7.4
O=C(COC(=O)/C=C/c1ccc(C(F)(F)F)cc1)NCc1ccco1,6.5,-7.5,-30.7*,-0.1,-1.5
Cc1nc(-c2ccc(F)cc2)sc1CCNC(=O)C(=O)Nc1ccc2c(c1)OCCO2,15.7,-0.6,5.5,0.3,3.3
COC(=O)c1cc(S(=O)(=O)Nc2nn(C)c3cccc(F)c23)oc1C,0.5,4.3,-39.6*,-0.2,-3.6
Cc1cccc(C(=O)NC(NCCc2ccccc2)C(Cl)(Cl)Cl)c1 (stereo not given),19.2,-4.5,-41.4*,-0.9,3.1
Cc1ccc(S(=O)(=O)NCC(=O)OCC(=O)Nc2ccc3c(c2)OCCO3)cc1,-0.4,-5.2,13.4,-0.2,6.8
c1ccc(Cn2nnc3c(NCCN4CCOCC4)ncnc32)cc1,2.5,-17.2,-30.8*,0.0,16.6
Cc1cc(C)cc(OCCOCCn2c(-c3ccc(Cl)cc3)nc3ccccc3c2=O)c1,4.8,-1.9,-1.9,0.2,0.3
SMILES,D1 agonist,D1 PAM,D1 antag,TRHR ag,TRHR PAM
COc1cccc(CNC(=O)C2CCN(S(=O)(=O)c3c(C)noc3/C=C/c3cccs3)CC2)c1,5.7,4.8,11.1,0.7,-0.9
Cc1ccc(OC(=O)c2snnc2C)cc1C,2.4,1.4,-10.1,-0.5,-2.9
Cc1ccc(CNC(=O)CCc2nnc3ccc(N4CCC5(CC4)OCCO5)nn23)cc1,2.5,-0.1,16.1,0.0,4.8
COc1ccccc1C(=O)N1CCN(Cc2ccc3c(c2)OCO3)CC1,-0.7,-5.2,-10.9,0.4,1.4
CC(C)c1ccccc1Oc1c(C(F)(F)F)oc2c(CN3CCN(C)CC3)c(O)ccc2c1=O,13.1,-0.8,-32.7*,-0.1,7.4
Cc1[nH]c2ccccc2c1/C=N/NC(=O)c1cc(-c2ccncc2)nc2ccccc12,1.4,-17.1,-42.6*,0.0,-7.8
Cc1nnn(C23C[C@@H]4C[C@@H](CC(C(=O)N5CCN(c6ccccc6)CC5)(C4)C2)C3)n1,0.3,-2.5,-34.3*,-1.0,-1.2
CCOc1ccccc1CNC(=O)CCn1ccc2cc(S(=O)(=O)N3CCCCC3)ccc21,48.1*!,3.0,8.6,0.4,8.5
Cc1cc2c(s1)c1cnn(Cc3ccc(F)c(C)c3)c(=O)c1n2C,8.3,6.3,-2.3,-1.0,0.8
FC(F)(F)c1cc(C(F)(F)F)c2ccc(N3CCN(c4ccc(Cl)cc4)CC3)nc2n1,0.5,-4.2,6.9,1.1,0.2
Cc1cc(O)cc(O)c1C(=O)Cc1ccccc1,8.2,-7.4,-12.3,0.2,-1.0
Cn1c(C(=O)O)cc2cc(Oc3ccccc3)ccc21,3.2,0.2,11.7,0.6,-0.9
COc1ccccc1NC(=O)c1cc2c(=O)n(Cc3cccs3)ccc2nc1C,0.2,-4.3,-39.7*,-0.6,12.9
O=C(Cn1cc(S(=O)(=O)Cc2ccc(F)cc2)c2ccccc21)NCc1ccccc1Cl,35.7*,1.4,-22.0,-0.7,26.3
CCOc1ccc(C(=O)Nc2ccc(Cl)c(-c3nc4cc(C)cc(C)c4o3)c2)cc1,5.6,2.2,2.4,0.2,1.3
Cc1cc(-c2nnc(-c3cc4ccccc4oc3=O)o2)c(C)n1-c1ccccc1,2.7,-0.7,-42.6*,0.1,-5.2
COc1cc(OC)cc(C(=O)NC(C)CNc2ccc(Cl)cc2[N+](=O)[O-])c1 (stereo not given),1.5,3.2,-1.7,-0.4,-14.3
CC(=O)c1c(C)[nH]c(C(=O)NCc2ccccc2Cl)c1C,7.6,-2.7,15.0,-0.4,34.0*
Cc1ccc(-c2cc(C(F)(F)F)n3nc(C(=O)Nc4sc5c(c4C#N)CCC(C)C5)cc3n2)cc1 (stereo not given),-0.5,-6.0,-37.3*,1.6,1.7
CCSc1nnc([C@H](Cc2ccccc2)NC(=O)OC(C)(C)C)o1,1.2,-0.8,.,-0.8,-4.5
Cn1c(-c2ccc(Cl)nc2)nc2cc(Cl)ccc21,0.7,-8.3,-33.4*,-0.3,10.3
CCOc1ccc2nc(NC3=NC(C)(C)C=C(C)N3)nc(C)c2c1,1.4,-2.1,3.6,0.1,32.1*
CCn1ccnc1CNC(=O)c1ccc(OC2CCN(C(=O)COC)CC2)cc1,3.4,-0.8,3.9,1.3,7.8
Cc1csc2c(NC3CCN(Cc4ccccc4)CC3)ncnc12,10.9,-9.2,-36.8*,0.8,2.4
Clc1cc(Br)ccc1OCCCNCc1ccccc1,55.3*,-6.2,6.1,1.7,12.8
O=S(=O)(NCCc1csc2nc(-c3ccc(Cl)cc3)nn12)c1ccc2c(c1)OCCO2,12.9,-1.8,.,0.6,3.0
COC(=O)c1ccc(CNC(=O)C23CC4CC(CC(C4)C2)C3)cc1,0.8,7.2,4.9,1.4,20.6
CCOc1ccc(-n2c(Cc3ccccc3)nnc2SCc2nc(-c3ccccc3OC)no2)cc1,17.1,0.1,2.1,0.8,-7.5
